# The campaign covered roughly 330,000 compounds. About 1,900 (0.58%) were called active. Not shown: some 4% with an inconclusive outcome. A selection follows. Measured potencies and affinities stand elsewhere. A number with no mark means an inactive call. Cut-off read from the data, not from the text of the source: inconclusive = inhibition above about 70% without an active follow-up result; inactive = below that.
# Test: M. tuberculosis growth inhibition, HTS (AID 449762);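 note: bacterial growth assessed after seven days of incubation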
# Settings: M. tuberculosis H37Rv growth inhibition, 7H9 media; at 25 µM; stronger effect = higher value
row,SMILES,inhibition [%]
1,CSc1ncccc1C(=O)NCc1ccc(C)cc1,-4.41
2,COC(=O)c1ccc(Cn2cc(C(F)(F)F)ccc2=O)cc1,38.8
3,O=c1c([N+](=O)[O-])cc(C(F)(F)F)cn1Cc1c(Cl)cccc1Cl,27.9
4,Cc1c(S(=O)(=O)Nc2ccc(Br)cc2)c(=O)n(C)c(=O)n1C,1.85
5,C=C(C)c1cccc(C(C)(C)NC(=O)N(Cc2ccccc2)Cc2ccco2)c1,0.97
6,Cc1c(CCC(=O)NCCCn2ccnc2)c(=O)oc2cc3occ(C(C)(C)C)c3cc12,19.4
7,Cc1coc2c(C)c3oc(=O)c(CCC(=O)NCCCn4ccnc4)c(C)c3cc12,3.77
8,CCc1cccc(NS(=O)(=O)c2ccc3c(c2)N(C)CCO3)c1,3.34
9,CC1=C(C(=O)OCCC#N)C(c2cc3c(cc2Br)OCO3)NC(=O)N1 (configuration not stated),0.64
10,CCCCCCCCCC(=O)N/N=C(\C)c1cccnc1,22.8
11,CCCCCCCCC(=O)N/N=C(\C)c1cccnc1,7.1
12,C=CCNC(=S)N/N=C(\C)c1cccnc1,-7.58
13,C=CCNC(=S)N/N=C(\C)c1cccc(NC(C)=O)c1,-1.22
14,Cc1cc(C(=O)N2CCCC(N3CCN(c4cccc(C(F)(F)F)c4)CC3)C2)nn1C (configuration not stated),5.35
15,CC(Oc1ccc(Cl)cc1)C(=O)N(C)CC(=O)Nc1ccc(N2CCOCC2)cc1 (configuration not stated),-7.54
16,COc1ccc(C(=O)N/N=C/c2ccc(OC)c(CN3CCCc4ccccc43)c2)cc1,8.38
17,CC1=CC(C)(C)Nc2ccc(OC(=O)c3ccco3)cc21,4.65
18,O=C(Oc1cccc(OC(=O)c2ccco2)c1)c1ccco1,14.2
19,O=C(NCCCN1CCOCC1)Nc1ccc(Cc2ccc(NC(=O)NCCCN3CCOCC3)cc2)cc1,-4.04
20,O=C(O)c1cccnc1SCC(=O)N1CCCc2ccccc21,-17
21,COc1ccccc1N1CCN(C(=O)CNC(=O)c2ccc(Cl)cc2Cl)CC1,4.89
22,CC[n+]1c(/C=C/N(C)c2ccccc2)sc2ccc(Cl)cc21,0.95
23,CCn1c(/C=C/N(C)c2ccccc2)[n+](CC)c2ccc(Cl)cc21,0.68
24,CCCC(C)NC(=O)c1c2c(nc3ccccc13)CCC2 (configuration not stated),-4.36
25,Cc1cc(OC(=O)c2ccco2)c2c3c(c(=O)oc2c1)CCC3,-2.68

row,SMILES,inhibition [%]
1,O=C(Oc1cc2oc(=O)c3c(c2cc1Cl)CCCC3)c1cccs1,9.78
2,CN(C)c1c(N)c(=O)oc2ccccc12,-9.33
3,CCCCNc1c(-c2ccc(OC)c(SC3CCCCC3)c2)nc2ccc(Cl)cn12,8.29
4,COc1ccc(-c2nc3ccc(C)cn3c2NCc2ccccc2)cc1SC1CCCCC1,5.05
5,CN(CC(O)COCc1ccccc1F)C1CCCCC1 (configuration not stated),-0.04
6,O=C(O/N=C\c1ccc(N2CCCCC2)c([N+](=O)[O-])c1)c1c(F)cccc1F,2.52
7,Cc1ccc(C(=O)O/N=C\c2ccc(N3CCOCC3)c([N+](=O)[O-])c2)cc1,0.26
8,O=C(Cn1cnc([N+](=O)[O-])n1)c1ccccc1,0.7
9,COc1ccc(Nc2cc(Nc3cccc(OC)c3)ncn2)cc1,0.6
10,O=C(O)c1cccc(N/N=C/c2ccc(OC(F)(F)F)cc2)c1,4.3
11,Cc1nc2scc(-c3ccc(Cl)cc3)c2c(=O)n1N,-5.38
12,Cc1nc2scc(-c3ccc(C(C)C)cc3)c2c(=O)n1N,6.8
13,C1=Nc2ccccc2CN1c1ccccc1,-10.9
14,CCOc1ccc(N2C(=O)CCC2=O)cc1,-7.32
15,CCCc1cc(N2CCC(C(N)=O)CC2)nc(-c2ccccc2)n1,5.28
16,Nc1nc2ccccc2n1/N=C/c1cccnc1,-4.9
17,COc1ccc(/C=N/n2c(N)nc3ccccc32)cc1OC,4.73
18,Cc1ccc(C(=O)Nc2nc(C(C)(C)C)cs2)s1,56.8
19,Clc1ccc2nc(-c3ccncc3)cc(-c3ccccc3)c2c1,3.77
20,Cc1ccc2nc(-c3ccc(NS(C)(=O)=O)cc3)cc(-c3ccccc3)c2c1,0.07
21,COc1ccc(S(=O)(=O)N2CCN(C(=O)c3ccco3)CC2)cc1C(C)(C)C,-13.2
22,Cc1cc(C)nc(Sc2ccc([N+](=O)[O-])cc2[N+](=O)[O-])n1,0.29
23,Cc1cccc(Sc2ccc([N+](=O)[O-])cc2[N+](=O)[O-])n1,19.9
24,C/C(=C\C(=O)c1ccc(C)o1)Nc1ccc(C(=O)O)cc1C,-5.52
25,COc1ccc(OC)c(N/C(C)=C/C(=O)c2ccc(C)o2)c1,5.43

row,SMILES,inhibition [%]
1,Cc1ccn2c(-c3csc(NCc4ccco4)n3)c(C)nc2c1,7.31
2,Cc1nc2sccn2c1-c1csc(NCc2ccccc2)n1,54.7
3,O=C(COC(=O)CCN1C(=O)c2ccccc2C1=O)Nc1ccccc1[N+](=O)[O-],-0.89
4,O=C(Nc1ccccc1)C1C2/C=C\CCCCC21 (configuration not stated),5.24
5,Cc1ccc(NC(=O)C2C3/C=C\CCCCC32)cc1 (configuration not stated),-6.56
6,Cc1cc(F)ccc1S(=O)(=O)N1CCCOC1CNC(=O)C(=O)NC1CCCCC1 (configuration not stated),-6.82
7,CCOC(=O)N1CCN(c2c(NCCCN3CCCCCC3)c(=O)c2=O)CC1,1.01
8,CCOC(=O)/C(=N/Nc1ccccc1OC)N1CCCc2ccccc21,0.45
9,CCOC(=O)/C(=N/Nc1ccccc1)N1CCCc2ccccc21,0.18
10,Cc1ccc(S(=O)(=O)Cc2sc3ccccc3[n+]2C)cc1,-1.05
11,COc1ccc(NC(=O)C(CC(=O)O)Cc2ccccc2)cc1 (configuration not stated),-9.83
12,Cc1ccc(SCCNC(=O)/C=C/c2ccc(Cl)cc2)cc1,-7.24
13,CC(=O)c1ccc(-c2ccc(/C=C(/Sc3n[nH]c(C)n3)C(=O)O)o2)cc1,-2.81
14,Cc1nc(S/C(=C/c2ccc(-c3ccc(C(=O)O)cc3)o2)C(=O)O)n[nH]1,-0.51
15,CCCN1CCN(C(=O)c2ccc(CS(=O)c3ccc(Cl)cc3)o2)CC1 (configuration not stated),-5.84
16,Cc1ccc(C(=O)N(c2ccccn2)C(C)c2ccco2)cc1C (configuration not stated),6.78
17,Cc1ccc(Nc2nc(CSc3n[nH]c(N)n3)cs2)cc1,0.79
18,c1ccc(-c2nc(CSc3nnc(-c4cccs4)o3)cs2)cc1,3.49
19,CCc1ccc(NC(=O)C(NS(=O)(=O)c2ccc3c(c2)CCN3C(C)=O)C(C)C)cc1 (configuration not stated),0.33
20,CCN(CC)c1nc(Nc2ccc([N+](=O)[O-])cc2)nc(N(CC)CC)n1,6
21,Cc1ccc(Nc2nc(N)c3ccccc3n2)cc1Cl,11.2
22,Cc1ccc(NC(=O)c2ccsc2)cc1NS(C)(=O)=O,-6.89
23,C=CCc1c(C)nc(C)nc1N/N=C/c1ccc([N+](=O)[O-])cc1,-6.42
24,CN1CCN(C(=O)CCn2c(=O)c3cccn3c3cccnc32)CC1,6.95
25,O=C(Cn1c(=O)c2cccn2c2cccnc21)N1CCN(c2ccc(Cl)cc2)CC1,0.96

row,SMILES,inhibition [%]
1,Cc1cc2nc(C3CCN(Cc4nnnn4Cc4ccccc4)CC3)[nH]c2cc1C,34
2,Cc1ccc(CN2CCC(c3nc4ccc(Cl)cc4[nH]3)CC2)cc1,2.51
3,CC(=O)Nc1ccc(SCC(=O)Nc2sccc2C#N)cc1,-2.99
4,O=C(OCC(=O)c1c[nH]c2ccccc12)c1ccc(Br)o1,5.56
5,O=C(OCC(=O)c1c[nH]c2ccccc12)c1cncc(Br)c1,-0.17
6,CCOC(=O)c1c(NC(=O)c2ccccc2C(=O)O)sc2c1CCCC2,-6.92
7,CCOC(=O)c1c(NC(=O)c2ccccc2C(=O)O)sc2c1CCC2,-2.86
8,CCN1CCN(CC(O)COc2ccc(C)c(C)c2)CC1 (configuration not stated),4.44
9,COC(=O)c1sccc1NC(=O)c1ccccc1C(=O)O,1.76
10,CCn1nc(NC(=O)c2ccncc2)c2cc3ccc(C)cc3nc21,4.05
11,CCn1nc(NC(=O)c2ccncc2)c2cc3ccccc3nc21,2.23
12,O=C(Nc1ccccc1C(=O)O)c1cc(S(=O)(=O)N2CCCCC2)c(Cl)cc1Cl,-1.16
13,CCn1c2ccc(CC(=O)O)cc2c2cc(CC(=O)O)ccc21,-11.4
14,COc1ccc(NC(=O)CN2CCN(CC(=O)Nc3ccccc3F)CC2)c(OC)c1,-3.25
15,Cc1ccc(NC(=O)c2nc[nH]c2C(=O)NCCCNC(=O)c2[nH]cnc2C(=O)Nc2ccc(C)cc2)cc1,5.52
16,c1ccc(Nc2ccc(-n3ccnc3)nn2)cc1,-2
17,Cc1ccc(Nc2ccc(-n3ccnc3)nn2)cc1C,-0.37
18,COCc1cc(=O)[nH]c(/N=C(\N)Nc2ccc(C)cc2)n1,-14.4
19,Cc1nn(C)c(C)c1Nc1ccc(N2C(=O)C3C4C=CC(C4)C3C2=O)cc1[N+](=O)[O-] (configuration not stated),10.1
20,CCCn1nnnc1SCC(=O)N1C(C)CCCC1C (configuration not stated),5.01
21,COc1ccc(C(OCC(O)CNCCc2ccccc2)c2ccc(OC)cc2)cc1 (configuration not stated),19.9
22,COc1ccccc1COCC(O)CNCCc1ccc(C(F)(F)F)cc1 (configuration not stated),1.34

# — PubChem BioAssay AID449762 (Southern Research Specialized Biocontainment Screening …, 2010)
